Source: PubChem BioAssay AID1159580 (chemical genetic matrix, 2015)
The campaign covered roughly 5,500 compounds. About 2,000 (36%) were called active. Inconclusive results (about 18%) are left out. Cut-off read from the data, not from the text of the source: active = normalized growth mostly below about 0.91 (no sharp cut-off); inconclusive = no clear call, values can overlap the other calls; inactive = mostly above about 0.92. This is one part of the list.

Test: chemical genetic growth profiling, strain panel (AID 1159580);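 note: tested at 20 µM; growth read once vehicle control cultures reached saturation at 30 °C; 1 = growth at the plate median or of vehicle wells; lower values mean less growth of the strain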
Details: S. cerevisiae deletion strains, growth OD
[1] = locus YAR019C, strain CDC15, active compounds read low
[2] = locus YBL105C, strain PKC1, active compounds read low
[3] = locus YBR135W, strain CKS1, active compounds read low
[4] = locus YBR136W, strain MEC1, active compounds read low
[5] = locus YBR160W, strain CDC28, active compounds read low
[6] = locus YDL017W, strain CDC7, active compounds read low
[7] = locus YDL028C, strain MPS1, active compounds read low
[8] = locus YDL101C, strain DUN1, active compounds read low
[9] = locus YDL108W, strain KIN28, active compounds read low
[10] = locus YDL132W, strain cdc53, active compounds read low
[11] = locus YDL214C, strain PRR2, active compounds read low
[12] = locus YDR052C, strain DBF4, active compounds read low
[13] = locus YDR054C, strain cdc34, active compounds read low
[14] = locus YDR226W, strain ADK1, active compounds read low
[15] = locus YDR477W, strain SNF1, active compounds read low
[16] = locus YER123W, strain YCK3, active compounds read low
[17] = locus YER133W, strain GLC7, active compounds read low
[18] = locus YFL009W, strain cdc4, active compounds read low
[19] = locus YFL029C, strain CAK1, active compounds read low
[20] = locus YFR003C, strain YPI1, active compounds read low
[21] = locus YFR019W, strain FAB1, active compounds read low
[22] = locus YFR028C, strain CDC14, active compounds read low
[23] = locus YGR040W, strain KSS1, active compounds read low
[24] = locus YGR052W, strain FMP48, active compounds read low
[25] = locus YGR092W, strain DBF2, active compounds read low
[26] = locus YHR030C, strain SLT2, active compounds read low
[27] = locus YHR079C, strain IRE1, active compounds read low
[28] = locus YHR082C, strain KSP1, active compounds read low
[29] = locus YHR205W, strain SCH9, active compounds read low
[30] = locus YIL147C, strain SLN1, active compounds read low
[31] = locus YJL095W, strain BCK1, active compounds read low
[32] = locus YJL128C, strain PBS2, active compounds read low
[33] = locus YJL157C, strain FAR1, active compounds read low
[34] = locus YJR016C, strain ILV3, active compounds read low
[35] = locus YJR066W, strain TOR1 (second series), active compounds read low
[36] = locus YJR066W, strain TOR1, active compounds read low
[37] = locus YKL048C, strain ELM1, active compounds read low
[38] = locus YKL067W, strain YNK1, active compounds read low
[39] = locus YKL101W, strain HSL1, active compounds read low
[40] = locus YKL193C, strain SDS22, active compounds read low
[41] = locus YKL203C, strain TOR2, active compounds read low
[42] = locus YLR113W, strain HOG1, active compounds read low
[43] = locus YLR133W, strain CKI1, active compounds read low
[44] = locus YLR403W, strain SFP1, active compounds read low
[45] = locus YML070W, strain DAK1, active compounds read low
[46] = locus YMR001C, strain CDC5, active compounds read low
[47] = locus YMR205C, strain PFK2 (second series), active compounds read low
[48] = locus YMR277W, strain FCP1, active compounds read low
[49] = locus YNL006W, strain LST8, active compounds read low
[50] = locus YNL020C, strain ARK1, active compounds read low
[51] = locus YNL161W, strain CBK1, active compounds read low
[52] = locus YNL183C, strain NPR1, active compounds read low
[53] = locus YNL207W, strain RIO2, active compounds read low
[54] = locus YNL222W, strain SSU72, active compounds read low
[55] = locus YNL307C, strain MCK1 (second series), active compounds read low
[56] = locus YOL078W, strain AVO1, active compounds read low
[57] = locus YOL136C, strain PFK27, active compounds read low
[58] = locus YOR061W, strain CKA2, active compounds read low
[59] = locus YOR119C, strain RIO1, active compounds read low
[60] = locus YOR231W, strain MKK1, active compounds read low
[61] = locus YOR329C, strain SCD5, active compounds read low
[62] = locus YPL031C, strain PHO85, active compounds read low
[63] = locus YPL153C, strain RAD53, active compounds read low
[64] = locus YPL204W, strain HRR25, active compounds read low
[65] = locus YPL209C, strain IPL1, active compounds read low
[66] = locus YPL256C, strain CLN2, active compounds read low
[67] = locus YPR025C, strain CCL1, active compounds read low
[68] = locus YPR106W, strain ISR1, active compounds read low
[69] = locus YPR111W, strain DBF20, active compounds read low
[70] = strain NNK1, active compounds read low
[71] = strain TSCII, active compounds read low

Measured: normalized growth

COCCCNC(=S)N/N=C\c1cc(Cl)cc(Cl)c1O
inactive: [1] 0.958 | [2] 0.946 | [3] 0.957 | [4] 0.956 | [5] 0.965 | [6] 0.951 | [7] 0.951 | [8] 0.959 | [9] 0.961 | [10] 0.958 | [11] 0.942 | [12] 0.956 | [13] 0.947 | [14] 0.951 | [15] 0.914 | [16] 0.944 | [17] 0.924 | [18] 0.952 | [19] 0.958 | [20] 0.954 | [21] 0.962 | [22] 0.968 | [23] 0.927 | [24] 0.942 | [25] 0.783 | [27] 0.903 | [28] 0.983 | [29] 0.853 | [30] 0.957 | [31] 0.904 | [32] 0.924 | [33] 0.918 | [34] 0.957 | [35] 0.887 | [36] 0.957 | [37] 0.936 | [38] 0.953 | [39] 0.946 | [40] 0.953 | [41] 0.953 | [42] 0.904 | [43] 0.924 | [44] 0.889 | [45] 0.95 | [46] 0.956 | [47] 0.943 | [48] 0.962 | [49] 0.963 | [50] 0.903 | [51] 0.959 | [52] 0.988 | [53] 0.957 | [54] 0.962 | [55] 0.909 | [56] 0.962 | [57] 0.953 | [58] 0.951 | [59] 0.989 | [60] 0.943 | [61] 0.96 | [62] 0.904 | [63] 0.903 | [64] 0.882 | [65] 0.962 | [67] 0.961 | [68] 0.955 | [69] 0.96 | [70] 0.955 | [71] 0.956
active: [26] 0.797 | [66] 0.859

COCCCNC(=S)N/N=C\c1cc(Br)ccc1O
inactive: [1] 0.967 | [2] 0.971 | [3] 0.962 | [4] 0.967 | [5] 0.961 | [6] 0.966 | [7] 0.963 | [8] 0.975 | [9] 0.97 | [10] 0.963 | [11] 0.977 | [12] 0.973 | [13] 0.956 | [14] 0.96 | [15] 0.954 | [16] 0.989 | [17] 0.95 | [18] 0.96 | [19] 0.963 | [20] 0.966 | [21] 0.983 | [22] 0.972 | [23] 0.957 | [24] 1 | [25] 0.915 | [26] 0.898 | [27] 0.967 | [28] 1.03 | [29] 0.943 | [30] 0.957 | [31] 0.992 | [32] 0.936 | [33] 0.965 | [34] 0.966 | [35] 0.983 | [36] 1.02 | [37] 0.98 | [38] 0.984 | [39] 0.975 | [40] 0.954 | [41] 1.02 | [42] 0.985 | [43] 0.967 | [44] 0.91 | [45] 0.982 | [46] 0.965 | [47] 0.973 | [48] 0.961 | [49] 0.965 | [50] 0.975 | [51] 0.962 | [52] 1.09 | [53] 0.967 | [54] 0.966 | [55] 0.97 | [56] 0.964 | [57] 0.982 | [58] 0.974 | [59] 1.03 | [60] 0.997 | [61] 0.966 | [62] 0.938 | [63] 0.951 | [64] 0.937 | [65] 0.965 | [66] 0.903 | [67] 0.962 | [68] 0.971 | [69] 0.967 | [70] 0.982 | [71] 0.964
